Screening results: PubChem, Sanford-Burnham Center for Chemical Genomics
TWEAK Fn14 block – inhibitors of TWEAK-Fn14 signaling, primary screen, luciferase reporter cells, uHTS; TWEAK-stimulated Fn14 reporter cells, luciferase luminescence, 8 h; inhibition, % at 10 µM; hit rate 2% among 360,000; AID 1159606, 2016; in the data active = inhibition above about 50%
KKLEB tox – cytotoxicity in KKLEB CF airway cells, primary screen, cytotoxicity control for CF NF-kB inhibitor project, cell-based, uHTS, fluorescence assay plates; KKLEB CF airway cells viability, ATPlite luminescence, overnight; active compounds read low; cells stimulated with P. aeruginosa culture filtrate; activity change (cytotoxicity), % at 5 µM; hit rate 0.36% among 360,000; AID 602141, 2011;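 active = corrected activity change at or below -50% at 5 µM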
HIF-2a block – HIF-2a reporter inhibitors, primary screen, luminescence, 786-0 RCC cells; hit rate 0.72% among 360,000; AID 624352, 2012; inhibition, % at 18.8 µM; 786-0 RCC cells HIF-2a reporter, luciferase luminescence, overnight;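 active = inhibition of the luminescence signal of 40% or more relative to plate controls, in a single-dose primary screen at 18.75 µM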
CF NFkB block – inhibitors of PAF-induced NF-kB signaling, primary screen, cell-based, GFP fluorescence, uHTS | KKLEB NF-kB-GFP reporter, GFP fluorescence overnight | inhibition, % at 5 µM | hit rate 0.86% among 360,000 | AID 588850, 2011;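 active = at least 50% inhibition at 5 µM, scaled per plate between neutral and stimulator controls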;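 note: PAF is a Pseudomonas aeruginosa culture filtrate used as stimulus; plate controls were PAF-stimulated DMSO wells for no effect and unstimulated DMSO wells for full effect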
TROY NFkB inh – inhibitors of TROY-driven NF-kB signaling, primary screen, Q293 LMP1-TROYcd cells, NF-kB luciferase, uHTS; AID 1347056, 2019; hit rate 0.98% among 360,000; inhibition, % at 10 µM; Q293 LMP1-TROYcd NF-kB luciferase reporter, 4 h;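 active = compounds whose plate-normalised and pattern-corrected inhibition of the luciferase reporter signal at the single screening dose is 50% or more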
Peg3 prom inh – Peg3 promoter-driven luciferase inhibitors, primary screen, cell-based, HeLa, luciferase luminescence. hit rate 1.7% among 360,000. inhibition, % at 20 µM. HeLa PEG-Prom luciferase reporter, overnight;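 active = inhibition of at least 50% at 20 µM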
Mdm2 MdmX conf – retested Mdm2-MdmX interaction blockers, confirmation, cell-based, luminescence, single concentration, set 2. inhibition, % at 8 µM. hit rate 99% among 740. shares compounds with HIF-2a block. AID 504601, 2011. SaOS-2 split-luciferase Mdm2/MdmX complementation;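 active = mean inhibition of the luminescence signal across two replicates at or above 26 percent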
Target sequence (O15151 whole entry, looked up): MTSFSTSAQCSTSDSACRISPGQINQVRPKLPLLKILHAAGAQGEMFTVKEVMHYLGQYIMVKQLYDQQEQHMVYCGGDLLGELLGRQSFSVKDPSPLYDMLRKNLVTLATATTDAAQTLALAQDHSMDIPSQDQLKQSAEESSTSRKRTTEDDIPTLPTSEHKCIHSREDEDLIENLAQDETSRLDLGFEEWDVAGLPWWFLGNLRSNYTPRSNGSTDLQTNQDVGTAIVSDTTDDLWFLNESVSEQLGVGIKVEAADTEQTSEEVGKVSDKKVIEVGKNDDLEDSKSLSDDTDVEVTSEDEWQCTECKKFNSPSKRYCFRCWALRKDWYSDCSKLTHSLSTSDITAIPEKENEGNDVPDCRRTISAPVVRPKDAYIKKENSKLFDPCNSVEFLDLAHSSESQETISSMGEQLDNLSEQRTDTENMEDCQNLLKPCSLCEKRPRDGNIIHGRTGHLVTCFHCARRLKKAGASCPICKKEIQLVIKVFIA
Target sequence (Q00987 whole entry, looked up): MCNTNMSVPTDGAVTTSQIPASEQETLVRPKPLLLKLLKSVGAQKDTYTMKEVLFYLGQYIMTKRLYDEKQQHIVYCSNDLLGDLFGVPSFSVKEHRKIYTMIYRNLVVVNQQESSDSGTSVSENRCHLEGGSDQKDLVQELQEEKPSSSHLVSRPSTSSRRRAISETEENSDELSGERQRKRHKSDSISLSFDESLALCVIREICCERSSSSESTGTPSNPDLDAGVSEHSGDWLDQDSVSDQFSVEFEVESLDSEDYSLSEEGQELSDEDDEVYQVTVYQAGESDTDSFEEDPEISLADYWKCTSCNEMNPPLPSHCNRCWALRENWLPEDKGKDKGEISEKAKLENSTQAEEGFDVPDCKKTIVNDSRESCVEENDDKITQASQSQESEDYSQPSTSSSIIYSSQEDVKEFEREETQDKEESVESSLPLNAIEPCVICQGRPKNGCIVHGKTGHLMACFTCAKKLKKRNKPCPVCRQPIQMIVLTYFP
HIF-2a inh conf – HIF-2a reporter inhibitor retest, confirmation, luminescence, 786-0 RCC cells | shares compounds with HIF-2a block | HIF-2a luciferase reporter luminescence, overnight | inhibition, % at 18.8 µM | hit rate 56% among 1,800;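 active = mean inhibition across four replicates of at least 40 percent at the single tested concentration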
HIF-1a cs – HIF-1a luciferase reporter signal reduction – MiaPaCa-2 cells, single concentration, counter-screen for HIF-2a inhibitor project, confirmation; shares compounds with HIF-2a block; MiaPaCa-2 HIF-1a luciferase reporter, desferoxamine, overnight; inhibition, % at 18.8 µM; hit rate 72% among 1,800; AID 651589, 2012;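 active = mean inhibition of the reporter signal across four replicates at the single tested dose of 50% or more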
The depositor's hits bear a star; · = no result shown. Compounds with a hit are over-represented: about 4% of the library has one in this group of screens.

SMILES | TWEAK Fn14 block | KKLEB tox | HIF-2a block | CF NFkB block | TROY NFkB inh | Peg3 prom inh | HIF-2a inh conf | HIF-1a cs | others
O=C(COc1ccc(Cl)cc1Br)OCC(=O)c1ccc[nH]1 | -31 | 14 | 15 | -28 | -3 | -17 | · | ·
CCCC(=O)N1CCN(c2ccc(NC(=O)c3ccc([N+](=O)[O-])o3)cc2)CC1 | -6 | -63* | 94* | 90* | 5 | 100* | 64* | 97*
CCOc1ccc(N(C(=O)/C=C/C(=O)Nc2cc(C)on2)C(C(=O)NC2CCCC2)c2ccccc2C)cc1 (stereo not given) | 49 | -17 | -3 | 15 | 25 | 42 | · | ·
CC1(C)OC2CC3C4CC=C5CC(O)CCC5(C)C4CCC3(C)C2(C(=O)CO)O1 (stereo not given) | -17 | 8 | -8 | 6 | -6 | -35 | · | ·
COc1ccc(/C=N/Nc2cc(C)nc3ccc(Br)cc23)cc1 | -51 | -23 | 46* | -127 | -6 | 101* | -15 | 106*
O=C(CN(Cc1ccccc1)C(=O)CCl)c1cccc(Br)c1 | 66* | -67* | 31 | 61* | 5 | 11 | · | · | Mdm2 MdmX conf=103*
Cc1nc(SCc2cccc(C(=O)O)c2)nc2c1CCCC2 | 22 | 0 | 86* | -2 | -12 | -48 | 84* | 25
Cc1cc(O)c(Sc2ncn[nH]2)cc1NS(=O)(=O)c1ccc(Cl)cc1 | -3 | 2 | 11 | 19 | -17 | 7 | · | ·
CC(=O)N/N=C\c1cccc(OC/C=C/c2ccccc2)c1 | -24 | -5 | 48* | 3 | -69 | -71 | 56* | -30
COc1ccc2c(=O)cc(CO)oc2c1 | 24 | -5 | 12 | 37 | 9 | -29 | · | ·
c1cncc(CN2CCN(c3cc(-c4cnc5ccccc5c4)nc4ccnn34)CC2)c1 | -7 | 2 | -15 | 2 | -32 | -3 | · | ·
CCOC(=O)c1[nH]c2cc3c(cc2c1NC(=O)CN1CCCC1)OCO3 | -7 | -6 | 12 | 11 | 6 | 6 | · | ·
O=C(CCn1nnnc1CN1CCOCC1)N1CCC(c2cccc(Cl)c2)C1 (stereo not given) | -93 | 9 | 23 | -15 | 8 | 0 | · | ·
CC(C)(C)Cc1c(-c2cccc(Br)c2)nc2ccc(Br)cn12 | -1 | 3 | -65 | -6 | -13 | 8 | · | ·
O=C(O)COc1ccccc1/C=C1\C(=O)Nc2ccc(Br)cc21 | 36 | -9 | 19 | 17 | 13 | 1 | · | ·
Cn1nnnc1Sc1ncnc2scc(-c3cccc(Br)c3)c12 | 99* | -52* | 82* | 80* | 67* | 94* | 97* | 102* | Mdm2 MdmX conf=103*
CC(Oc1ccc(S(=O)(=O)N2CCCC2)cc1[N+](=O)[O-])C(=O)NC1(C#N)CCCCC1 (stereo not given) | 11 | 2 | 17 | 2 | -16 | 35 | · | ·
Cc1ccc(C2C(C#N)=C(N)N(c3ncn[nH]3)C3=C2C(=O)CC(C)(C)C3)cc1 (stereo not given) | -2 | -4 | 44* | 8 | 2 | 9 | 3 | 0
O=C1COc2ccc(-c3csc(=Nc4ccc(OC(F)F)cc4)n3CC3CCCO3)cc2N1 (stereo not given) | 47 | -6 | 8 | -23 | 44 | 34 | · | ·
CC1CC(C)(C)Nc2ccc(OC(=O)c3ccco3)cc21 (stereo not given) | 89* | 5 | 45* | 12 | 49 | -16 | 62* | 71*
CCCN(CCC)CC(O)Cn1cc(/C=C/C(=O)c2ccccc2)c2ccccc21 (stereo not given) | 4 | -15 | -6 | 17 | -12 | -7 | · | ·
COC(=O)c1sc(C(F)(F)F)c(-c2ccccc2)c1S(=O)(=O)N1CCOCC1 | 0 | 14 | 13 | -3 | 10 | 16 | · | ·
CC1(C)CC(=O)C=C(c2n[nH]nc2-c2ccc(F)c(F)c2)C1 | -3 | -3 | -5 | 18 | 4 | 14 | · | ·
COc1cc(Cl)c(NS(=O)(=O)c2ccc(-c3ccc(=O)[nH]n3)o2)c(OC)c1 | -3 | -13 | 4 | 13 | 1 | 8 | · | ·
CC(C)(C)NC(=O)CSc1nc(O)cc(=O)[nH]1 | 5 | 22 | 41* | -20 | 19 | 10 | 6 | -1
SMILES | TWEAK Fn14 block | KKLEB tox | HIF-2a block | CF NFkB block | TROY NFkB inh | Peg3 prom inh | HIF-2a inh conf | HIF-1a cs | others
Clc1ccc2c(c1)-c1ccccc1C1=NCCN12 | -72 | -2 | 45* | -213 | -95 | 110* | -59 | 104*
O=[N+]([O-])c1cc(S(=O)(=O)C(F)(F)F)ccc1Sc1nc2ccccc2s1 | 13 | -38 | 56* | 10 | 5 | 110* | 34 | 101*
O=Cc1ccc(-c2cccs2)s1 | -18 | -19 | 44* | 3 | 4 | -89 | 52* | -13
COc1cc(N)c2ncccc2c1Br | 9 | -1 | 13 | 32 | 1 | 24 | · | ·
COc1ccc(OC)c(C(C[N+](=O)[O-])c2c(C)cc3ccccn23)c1 (stereo not given) | 23 | -14 | 44* | 19 | 1 | 37 | 18 | 39
CCOC(=O)CNC(=O)CSc1ncnc2c1cnn2-c1ccccc1 | 13 | 1 | 41* | 11 | -7 | 19 | 30 | -7
CCCCc1nnc(NC(=O)c2oc3ccccc3c2C)s1 | -25 | -10 | -203 | 1 | -25 | -189 | · | ·
Cc1cc(S(=O)(=O)c2ccc([N+](=O)[O-])cn2)ccc1Br | 60* | -73* | 93* | 91* | 72* | 107* | 22 | 89*
Cc1ccccc1OCC(=O)Nc1sc2c(c1C#N)CC(C)(C)NC2(C)C | 31 | -7 | 10 | 10 | 7 | 8 | · | ·
CC(=O)c1c(NCc2ccccc2)nc(=O)n(-c2ccccc2)c1C | 4 | 8 | -90 | -3 | -16 | -99 | · | ·
CC(=O)Nc1nc(-c2ccc3c(c2)CCN3C(=O)C2CC2)c(C)s1 | 12 | 6 | -63 | -21 | -23 | -15 | · | · | Mdm2 MdmX conf=97*
O=C(C=C=Nc1ccccc1)C(=O)N=C=Cc1ccccc1 | 86* | -20 | 75* | 92* | 51* | 102* | 53* | 101*
CCN(CC(=O)NCc1ccc(Cl)cc1)C(=O)CCOc1ccc(C)cc1 | -6 | 4 | -30 | -17 | -27 | -16 | · | ·
CCOC(=O)CCN(C(=O)Nc1ccccc1)C1CCCCC1 | -7 | -1 | -43 | -10 | -10 | -40 | · | ·
COc1ccc(Br)cc1/C=C/C(=O)c1ccc(NC(C)=O)cc1 | 84* | 17 | 85* | 42 | 42 | 106* | 64* | 106*
